According to PubChem BioAssay AID504339 (National Center for Advancing Translational Sciences (NCATS), 2011):
About 17,000 (4.4%) of roughly 390,000 compounds were called active. Not shown: some 8% with an inconclusive outcome. What follows is part of a selection rich in actives, with near analogues and random picks from the rest. Values without a mark were called inactive. The call rests on the fitted dose curve; in most records, active means well fitted inhibition curve with a large enough effect; inconclusive means small, poorly fitted or top-dose-only effect; inactive means no such curve, though single readings can be large or run the other way.

The compounds below were run against Lysine-specific demethylase 4A (Homo sapiens) (UniProt O75164) (assay: qHTS Assay for Inhibitors of JMJD2A-Tudor Domain). Details: AlphaScreen JMJD2A-Tudor / H3K4me3 peptide binding; series mostly up to 114 µM; activity change, negative = inhibition: at the top concentration.
Further: nearly all actives have a fitted effect of over 50% in size.
On the % scale 0 is the no-effect control and ±100 the full control effect; potency means the concentration at half of the fitted maximal effect.

Chain of Lysine-specific demethylase 4A (Homo sapiens) (O75164 whole entry, looked up, the tested form may be a part): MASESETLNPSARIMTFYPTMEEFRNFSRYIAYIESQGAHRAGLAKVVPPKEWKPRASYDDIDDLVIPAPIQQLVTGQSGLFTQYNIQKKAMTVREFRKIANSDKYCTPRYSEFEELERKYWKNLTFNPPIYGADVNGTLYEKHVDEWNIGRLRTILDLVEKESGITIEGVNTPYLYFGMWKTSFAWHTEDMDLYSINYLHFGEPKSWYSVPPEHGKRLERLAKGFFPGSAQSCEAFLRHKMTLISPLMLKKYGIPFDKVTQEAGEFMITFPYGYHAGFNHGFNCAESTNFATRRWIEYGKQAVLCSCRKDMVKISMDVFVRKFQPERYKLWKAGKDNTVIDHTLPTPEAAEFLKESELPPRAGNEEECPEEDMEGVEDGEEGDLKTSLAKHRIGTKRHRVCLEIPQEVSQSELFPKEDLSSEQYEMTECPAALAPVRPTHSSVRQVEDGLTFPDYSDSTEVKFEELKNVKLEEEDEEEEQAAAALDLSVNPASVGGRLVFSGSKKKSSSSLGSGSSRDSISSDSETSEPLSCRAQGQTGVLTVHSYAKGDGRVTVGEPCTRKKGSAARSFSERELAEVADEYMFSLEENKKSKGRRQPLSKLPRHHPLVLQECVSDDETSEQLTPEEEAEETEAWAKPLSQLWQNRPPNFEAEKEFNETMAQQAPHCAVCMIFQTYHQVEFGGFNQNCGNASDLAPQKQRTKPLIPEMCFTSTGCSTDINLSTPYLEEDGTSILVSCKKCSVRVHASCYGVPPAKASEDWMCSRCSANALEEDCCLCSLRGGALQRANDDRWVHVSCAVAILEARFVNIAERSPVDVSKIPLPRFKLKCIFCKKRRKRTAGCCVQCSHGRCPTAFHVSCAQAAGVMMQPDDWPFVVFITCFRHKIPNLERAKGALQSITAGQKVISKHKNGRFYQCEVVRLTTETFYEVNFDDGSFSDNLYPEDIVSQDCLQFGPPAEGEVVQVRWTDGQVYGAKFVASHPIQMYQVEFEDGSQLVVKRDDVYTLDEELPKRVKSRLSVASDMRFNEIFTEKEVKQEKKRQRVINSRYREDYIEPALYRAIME

| Compound | activity change, negative = inhibition | Potency |
| --- | --- | --- |
| Cc1nn(-c2ccccc2)c(Cl)c1/C=N/NC(=O)c1nn(C)cc1[N+](=O)[O-] | 15.2% |  |
| O=C(CCc1ccccc1)NCc1ccc2c(c1)CCN2C(=O)c1ccccc1 | 3.33% |  |
| CC(=O)Nc1ccc(S(=O)(=O)Nc2ccc(N3CCCCC3)cc2)cc1 |  | 20 µM (active) |
| C=CCOc1c(CNn2cn[nH]c2=S)cccc1OC |  | 3.55 µM (active) |
| CCCOc1ccc(NC(=O)CC2C(=O)N(c3ccccc3)C(=O)N2Cc2ccco2)cc1 (centres undefined) | -19.7% |  |
| COc1ccc(OC)c(CCNC(=O)CCCn2c(=O)c3cccn3c3cccnc32)c1 | -6.23% |  |
| Nc1ccn(C2CC(O)C(CO)O2)c(=O)n1 (centres undefined) | -6.47% |  |
| COc1ccc(Nc2ncc(F)c(N3CCOCC3)n2)cc1 | -20.2% |  |
| CCCCCC(=O)NC(=S)NNC(=O)c1ccc([N+](=O)[O-])cc1 |  | 28.2 µM (active) |
| Cc1ccccc1CN1CCC(CNC(=O)c2cc3ccc4cccnc4c3[nH]2)CC1 | -27.2% |  |
| Cc1ccc(S(=O)(=O)NC2CCCCCC2)cc1 | 0% |  |
| Cc1cc(C)c(NC(=O)c2cc3sc(Cl)cc3n2C)c(C)c1 | -1.09% |  |
| CCc1ccccc1NC(=O)c1ccc(F)c(S(=O)(=O)NC2CCCCCC2)c1 | -4.28% |  |
| COc1cc(/C=C2/SC(=S)N(Cc3ccccc3)C2=O)cc(OC)c1O |  | 3.55 µM (active) |
| CCc1ccccc1NS(=O)(=O)c1ccc2nc(-c3ccccc3)[nH]c2c1 | -10.6% |  |
| Cc1csc(Nc2ccc(Cl)cc2)[n+]1-c1ccc(Cl)cc1 |  | 14.1 µM (active) |
| Cc1ccc(-c2ccc(/C=C(\C#N)C(N)=S)o2)c([N+](=O)[O-])c1 |  | 14.1 µM (active) |
| COc1ccc(CNC(=O)CC2Oc3ccc(C)cc3NC2=O)cc1 (centres undefined) | -3.27% |  |
| Cc1ccc2c(=O)c(C(=O)c3ccc(Cl)cc3)cn(CC(=O)NC3CCCCC3)c2n1 | -14.6% |  |
| Cc1ccc(NC(=S)N(CCCN2CCCC2)Cc2cccn2Cc2ccc(Cl)cc2)cc1 |  | 50.1 µM (active) |
| CCCCOc1ccc(C(=O)Nc2cccc(-c3nc4ccccc4o3)c2C)cc1 | -13.1% |  |
| CCOc1ccccc1NC(=O)CN1CCN(S(=O)(=O)c2ccc(Br)cc2)CC1 | -5.5% |  |
| CCOC(=O)c1cccc(NS(=O)(=O)c2cc(-c3cnc(C)o3)ccc2OC)c1 | -33.4% |  |
| COc1cc(/C=N/O)cc(Br)c1OCc1cccc(Cl)c1 | 45.4% |  |
| NC(=O)C1(Nc2ccc([N+](=O)[O-])cc2)CCCC1 | -8.28% |  |

| Compound | activity change, negative = inhibition | Potency |
| --- | --- | --- |
| Cc1cccc2c1-c1sc(C(=O)Nc3ccc(F)cc3F)cc1CO2 | 39.6% |  |
| CC(CN1CCCCC1)c1ccccc1 (centres undefined) |  | 3.98 µM (active) |
| CN(CC(=O)NCCc1ccc(F)cc1)CC(=O)Nc1ccc(F)c(F)c1F | -4.83% |  |
| COC(=O)C1=C(C)N(c2ccc(C)cc2)/C(=C/c2ccc(O)cc2)C1=O | -17.2% |  |
| Cc1nc(CNc2ncnc3ccc(-c4ccc5c(c4)OCO5)cc23)cs1 |  | 79.4 µM (active) |
| O=C(Oc1ccc([N+](=O)[O-])cc1)c1ccc2ccccc2n1 |  | 28.2 µM (active) |
| CCOC(=O)C1CCN(c2c(Nc3cc(C)cc(C)c3)c(=O)c2=O)CC1 | 1.41% |  |
| COc1ccc(-c2cn3c(n2)sc2cc(C(=O)Nc4ccccc4F)ccc23)cc1 | -9.21% |  |
| Cc1nc2c(c(C)nn2-c2ccccc2)c(C)c1CCC(=O)NCCc1ccc(Cl)cc1 | -8.72% |  |
| Cc1ccc(NC(=O)NC(C)c2c(-n3cccc3)sc(C)c2C)c(C)c1 (centres undefined) | -9.45% |  |
| Cc1ccc(/C=C/C(=O)Nc2ccc([N+](=O)[O-])c(NC(=O)/C=C/c3ccc(C)o3)c2)o1 |  | 79.4 µM (active) |
| Cc1cc(-c2ccc(C)c(S(=O)(=O)N3c4ccccc4CC3C)c2)on1 (centres undefined) | 11.7% |  |
| COc1ccc(OC)c(NC(=O)CCN2CCC(C)CC2)c1 | -24.4% |  |
| COC(=O)c1ccc(Oc2nc(Nc3ccc(F)cc3)nc(N3CCCC3)n2)cc1 | -6.45% |  |
| C=CCn1c(COc2cccc3cccnc23)nnc1SCC(=O)OC | -7.94% |  |
| CO/N=C(\N)c1ccc([N+](=O)[O-])cc1 | -12.4% |  |
| COc1ccc(/C=C(\C#N)C(=O)NCCCn2ccnc2)cc1 | -9.72% |  |
| CCn1c(CSCc2c(Cl)cccc2Cl)n[nH]c1=S | -16.5% [at 11.4 µM] |  |
| COc1ccccc1/C=N/N1CCN(Cc2ccccc2Cl)CC1 |  | 44.7 µM (active) |
| CCOC(=O)C1(C)NC(c2ccco2)C2C(=O)N(c3ccccc3)C(=O)C21 (centres undefined) | -18.4% |  |
| COc1ccc(C2C(C(C)=O)=C(O)C(=O)N2c2nccs2)cc1 (centres undefined) | -2.41% |  |
| Cc1nnc(SCC(=O)NNC(=O)c2ccc(Cl)cc2)n1CC1CCCO1 (centres undefined) | -2.01% |  |
| CSc1ncc(C(=O)NCc2ccccc2Cl)c(C(F)(F)F)n1 | -0.99% |  |
| COc1ccc(C2/C(=C(/O)c3ccc(OC(C)C)cc3)C(=O)C(=O)N2CCCN2CCOCC2)cc1 (centres undefined) | -6.85% |  |
| O=S(=O)(NC1CC1)c1ccc2c3c(cccc13)CC2 |  | 17.8 µM (active) |

| Compound | activity change, negative = inhibition | Potency |
| --- | --- | --- |
| Cc1cc(-c2ccccc2)n2nc(-c3ccccc3)cc2n1 | 260% |  |
| CCN(CCCNC(=O)Cn1ncc2c([nH]c3ccccc32)c1=O)c1cccc(C)c1 | -24.8% |  |
| COc1cc(-c2cc3n(C)c(C)c(CCC(=O)Nc4ccc(F)cc4)c(=O)n3n2)cc(OC)c1OC | -8.06% |  |
| Cc1cc(/C=N/n2cnnc2)c(C)n1-c1ccc2ncccc2c1 | -26.6% |  |
| COc1cc(C=NNC(=O)c2cccnc2)ccc1OC(=O)c1ccccc1F | -20.1% |  |
| O=S(=O)(NCC(c1ccccc1)N1CCc2ccccc21)c1ccccc1 (centres undefined) |  | 22.4 µM (active) |
| CC(=O)Nc1ccc(N2C(=O)CC(Sc3nccc(C)n3)C2=O)cc1 (centres undefined) | -13.9% |  |
| Cc1ccc(CNC(=O)CCc2c(C)nn(-c3ccc(N4CCCC4)nn3)c2C)cc1 | -14.3% |  |
| CC(/C=N/NC(=O)c1cc(-c2ccc3ccccc3c2)n[nH]1)=C\c1ccco1 | -32.6% |  |
| CCCCCn1c(=O)[nH]c2cc(C(=O)Nc3cc(C)cc(C)c3)ccc2c1=O | -7.85% |  |
| O=S(=O)(NCCc1ccncc1)c1ccccc1 | -7.32% |  |
| CCOC(=O)c1c(C)oc2ccc(N(C(=O)c3ccncc3)S(=O)(=O)c3ccc(CC)cc3)cc12 | -29.1% |  |
| O=C(Cn1nnc(-c2ccc3c(c2)OCO3)n1)NCc1ccco1 | -8.12% |  |
| CCOc1ccccc1NC(=O)Cn1c(=O)n(-c2cccc(C)c2)c(=O)c2c1c1cc(OC)ccc1n2C | 4.78% |  |
| Cc1cc(OCC(=O)NCC2(N(C)C)CCCCC2)cc(C)c1Cl | -11.6% |  |
| Cc1ccccc1-c1nc2cc(NC(=O)c3cccc(OCCC(C)C)c3)ccc2o1 | -6.21% |  |
| COc1cc(NC(=O)Cn2nc(-c3ccc(C)c(C)c3)ccc2=O)cc(OC)c1 | -12.3% |  |
| CCCCCn1c(=O)[nH]c2cc(C(=O)Nc3ccc(F)cc3)ccc2c1=O | -2.39% |  |
| CCN(CCCNC(=O)c1cc2c(=O)n(CC)c3ccccc3c2s1)Cc1ccccc1 | -17.2% |  |
| CCc1ccc(S(=O)(=O)n2ccnc2)cc1 | -16.2% |  |
| Cc1ccc(COc2ccc(/C=N/NC(=O)CN3CCCCC3)cc2)cc1 | -22.4% |  |
| Cc1ccc(OC(=O)CSc2nnc(-c3cccs3)o2)cc1 | -19.9% |  |
| COc1cc(NC(=O)c2noc3c2CSc2ccccc2-3)cc(OC)c1OC | -1.66% |  |
| O=C(C1CC1)N1CCc2cc(Br)cc(S(=O)(=O)N3CCN(c4ccccc4F)CC3)c21 | -11.6% |  |
| COc1cc2nc(SCc3ccc(F)cc3)n3nc(CCn4c(C)nc5ccccc54)nc3c2cc1OC | -21.7% |  |

| Compound | activity change, negative = inhibition | Potency |
| --- | --- | --- |
| COc1ccc(N2CCN(C(CNS(=O)(=O)c3ccc(C)cc3)c3ccccc3)CC2)cc1 (centres undefined) |  | 20 µM (active) |
| CCOC(=O)c1ccccc1NC(=O)c1nn(-c2ccc(OC)c(Cl)c2)c(=O)c2c1c1ccccc1n2C | 0% |  |
| Cc1ccc(CNC(=O)CSC2=Nc3ccccc3C3=NC(C)C(=O)N23)cc1 (centres undefined) | -6.62% |  |
| Cn1c(-c2sccc2OCc2cccc(C(F)(F)F)c2)n[nH]c1=S | -12% [at 11.4 µM] |  |
| O=C(Nc1ccc(S(=O)(=O)N2CCCCC2)cc1)C1CC(=O)N(c2ccc(F)cc2)C1 (centres undefined) | -18.6% |  |
| CCCN1C(=O)C(O)(CC(=O)c2ccc(CC)cc2)c2cc(Br)ccc21 (centres undefined) | -26.8% |  |
| COc1ccc(Cn2c(=S)[nH]c3cc(C(=O)NCCCN4CCOCC4)ccc3c2=O)cc1 |  | inactive |
| CCc1c(C)nc(N2CCN(Cc3ccccc3)CC2)[nH]c1=O | -6.58% |  |
| CCS(=O)(=O)c1nc(S(=O)(=O)c2ccc(C)cc2)c(NCc2ccc(Cl)cc2)s1 | -5.37% |  |
| CCn1c(=S)[nH]c2cc(S(=O)(=O)N3CCOCC3)ccc21 |  | 17.8 µM (active) |
| Cc1cccc(NC(=O)N2CCC(CN3CCc4ccccc4C3)CC2)c1C | 0.66% |  |
| COc1ccccc1-c1cc(C(=O)N2CCCCC2)no1 | -6.94% |  |
| CC(N=Cc1nc(-c2ccccc2)oc1O)c1ccccc1 (centres undefined) |  | 79.4 µM (active) |
| Cc1cccc(NC(=O)CSC(N)=O)c1C | -8.89% |  |
| COc1ccc(-c2cc(=O)oc3cc(OC(C)C(=O)Nc4ccc(CN5CCOCC5)cc4)ccc23)cc1 (centres undefined) | -35.9% |  |
| COC(=O)c1ccc(Cn2c(SCC(=O)N(C)c3ccccc3)nc3ccccc32)cc1 | -25.2% |  |
| CC(=O)OCC(NC(=O)C(Cc1ccccc1)NC(=O)OC(C)(C)C)C1OC(n2ccc(=O)[nH]c2=O)C(OC(C)=O)C1OC(C)=O (centres undefined) | 2.76% |  |
| COC(=O)c1cc(NC(=O)CCc2c(C)nc3c4c(C)cc(C)nc4nn3c2C)cc(C(=O)OC)c1 | -13.2% |  |
| Cc1onc(-c2ccccc2Cl)c1C(=O)N(Cc1ccc(N(C)C)cc1)C(C)C |  | 39.8 µM (active) |
| Cc1ccc2c(=O)c(C(=O)c3cccc(Cl)c3)cn(CC(=O)NCc3ccccc3)c2n1 | 0.962% |  |
| NC(=O)C1CCN(C(=O)c2ccc3c(=O)n(Cc4cccc(Br)c4)c(=S)[nH]c3c2)CC1 | -31.2% |  |
| Cc1ccc(OCCSc2nc(C)c(Cc3ccccc3)c(=O)[nH]2)cc1 | -6.6% |  |
| COCCNC(=S)Nc1cc(S(=O)(=O)N2CCOCC2)ccc1N1CCCCC1 |  | 79.4 µM (active) |
| COc1ccc(-c2c(-c3cc(OC)cc(OC)c3)n(C)c3ccc(-c4ccn[nH]4)cc23)cc1 |  | 22.4 µM (active) |
